Results from PubChem BioAssay (NCI).
Compounds without any hit were thinned out: in the full panel of roughly 83,000, 20% have a hit.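 Plates (96-well) were seeded with cells, treated with compound at one concentration, and incubated for 48 hours before percent growth was determined.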 Calls of active or inactive are those of the source. Rule for the calls: active = growth percent below 10; inactive = the rest.

Key:
Experiment in all cases: NCI-60 one-dose screen, 48 h (100 = growth as untreated, 0 = no growth, -100 = all killed)
Settings in all cases: 10 µM unless noted
SK-MEL-2 melanoma = test system: SK-MEL-2 melanoma
SN12C renal = test system: SN12C renal
UO-31 renal = test system: UO-31 renal
TK-10 renal = test system: TK-10 renal
ACHN renal = test system: ACHN renal
CAKI-1 renal = test system: CAKI-1 renal
A498 renal = test system: A498 renal
CCRF-CEM leukemia = test system: CCRF-CEM leukemia
MOLT-4 leukemia = test system: MOLT-4 leukemia

Measured: growth

Cc1ccc(S(=O)(=O)N(CCc2ccc(Cl)cc2)S(=O)(=O)c2ccc(C)cc2)cc1
inactive: SK-MEL-2 melanoma 75.3% | SN12C renal 105% | UO-31 renal 70% | TK-10 renal 83.9% | ACHN renal 95.2% | CAKI-1 renal 72.8% | A498 renal 115% | CCRF-CEM leukemia 83.7% | MOLT-4 leukemia 66.5%

COc1ccc(CCN2CCCn3c2nc2ccccc2c3=O)cc1
active: A498 renal -3.97%
inactive: SK-MEL-2 melanoma 51.1% | SN12C renal 45% | UO-31 renal 41.1% | TK-10 renal 69.3% | ACHN renal 40.4% | CAKI-1 renal 41.7% | CCRF-CEM leukemia 21.1% | MOLT-4 leukemia 18.5%

Cc1ccc(C2CC3c4ccccc4C2C2CCCCN32)cc1 (stereo not drawn)
inactive: SK-MEL-2 melanoma 88.2% | SN12C renal 90.3% | UO-31 renal 91.7% | TK-10 renal 97.1% | ACHN renal 97.8% | CAKI-1 renal 95% | A498 renal 139% | CCRF-CEM leukemia 92.2% | MOLT-4 leukemia 94.8%

CCOC(=O)c1ccc2c(c1)nc(/C=C/c1ccc(Cl)cc1)n2-c1cc(C(C)(C)C)[nH]n1
inactive: SK-MEL-2 melanoma 79.6% | SN12C renal 74.6% | UO-31 renal 46.8% | TK-10 renal 60% | ACHN renal 23.8% | CAKI-1 renal 92.3% | A498 renal 58.7% | CCRF-CEM leukemia 13.5%
active: MOLT-4 leukemia -2.76%

Cc1cc(Nc2nc(N3CCN(C)CC3)nc3ccccc23)n[nH]1
inactive: SK-MEL-2 melanoma 43.5% | SN12C renal 68.1% | UO-31 renal 54.9% | TK-10 renal 54.8% | ACHN renal 41.3% | CAKI-1 renal 13.4% | A498 renal 16.9% | CCRF-CEM leukemia 65.3% | MOLT-4 leukemia 69.9%

N#Cc1c2c(nc3n[nH]c(N)c13)CCCC2
inactive: SK-MEL-2 melanoma 109% | SN12C renal 105% | UO-31 renal 71.7% | TK-10 renal 128% | ACHN renal 101% | CAKI-1 renal 95.5% | A498 renal 121% | MOLT-4 leukemia 90.7%
active: CCRF-CEM leukemia 8.03%

CC#Cc1nc2ccccc2c(=O)[nH]1
active: A498 renal -44.8%
inactive: SK-MEL-2 melanoma 45.4% | SN12C renal 35.3% | UO-31 renal 22.9% | TK-10 renal 48% | ACHN renal 28.8% | CAKI-1 renal 54.5% | CCRF-CEM leukemia 19.6% | MOLT-4 leukemia 19.3%

COc1cc(OC)c(/C=C/c2cc[n+](C)c3ccccc23)c(OC)c1
active: SK-MEL-2 melanoma -8.65% | A498 renal 9.92% | CCRF-CEM leukemia 7.13% | MOLT-4 leukemia 3.59%
inactive: SN12C renal 10.7% | UO-31 renal 61% | TK-10 renal 53.4% | ACHN renal 71.8% | CAKI-1 renal 67.1%

NC(N)=Nc1ccc(S(=O)(=O)O)cc1
inactive: SK-MEL-2 melanoma 107% | SN12C renal 90.8% | UO-31 renal 94.6% | TK-10 renal 108% | ACHN renal 93% | CAKI-1 renal 115% | A498 renal 97.8% | CCRF-CEM leukemia 108% | MOLT-4 leukemia 85.2%

O=[N+]([O-])c1cccc(-c2nc3sccn3c2-c2ccnc(NCCCNS(=O)(=O)c3cccc(F)c3)n2)c1
inactive: SN12C renal 18.7% | TK-10 renal 52.9% | CAKI-1 renal 10% | A498 renal 33.7%
active: SK-MEL-2 melanoma -29.2% | UO-31 renal -11.6% | ACHN renal 6.36% | CCRF-CEM leukemia 3.04% | MOLT-4 leukemia -34.4%

CCc1ccccc1NC(=O)c1sc2nc3c(cc2c1N)C(=O)CCC3
active: A498 renal -9.7%
inactive: SK-MEL-2 melanoma 19.9% | SN12C renal 45.4% | UO-31 renal 44.5% | TK-10 renal 54.7% | ACHN renal 58.4% | CAKI-1 renal 29.9% | CCRF-CEM leukemia 13.6% | MOLT-4 leukemia 24.4%

Cc1ccc2c(c1)O/C(=C\c1cccc(OCC(=O)c3ccccc3)c1)C2=O
inactive: SK-MEL-2 melanoma 70% | SN12C renal 107% | UO-31 renal 78.4% | TK-10 renal 133% | ACHN renal 103% | CAKI-1 renal 85.1% | A498 renal 106% | CCRF-CEM leukemia 129%
active: MOLT-4 leukemia -34.3%

COC(=O)C12C3C(=O)N(c4ccc(OC)cc4)C(=O)C3C(c3cn(-c4ccccc4)nc3C)N1[C@H](c1cn(-c3ccccc3)nc1C)[C@@H]1C(=O)N(c3ccc(OC)cc3)C(=O)[C@@H]12 (stereo partly drawn)
inactive: SK-MEL-2 melanoma 107% | SN12C renal 104% | UO-31 renal 97.1% | TK-10 renal 96.5% | ACHN renal 101% | CAKI-1 renal 91.7% | A498 renal 89.4% | CCRF-CEM leukemia 104% | MOLT-4 leukemia 81.8%

CCCCNC(=O)NS(=O)(=O)c1ccc(N2N=C(c3cc(C)ccc3C)CC2c2cc(OC)c(OC)c(OC)c2)cc1 (stereo not drawn)
inactive: SK-MEL-2 melanoma 54.9% | SN12C renal 73.7% | UO-31 renal 32.2% | TK-10 renal 74.5% | ACHN renal 63.6% | CAKI-1 renal 39% | A498 renal 34.6% | CCRF-CEM leukemia 55.1% | MOLT-4 leukemia 30.9%

C=C1CCC2C3(C)COC(c4ccccc4Br)OC3CCC2(C)C1C/C=C1/C(=O)OCC1OC(C)=O (stereo not drawn)
active: SK-MEL-2 melanoma -37.4% | SN12C renal -43.7% | TK-10 renal -48.5% | ACHN renal -80.2% | CAKI-1 renal -32.4% | MOLT-4 leukemia -45.5%
inactive: UO-31 renal 26% | A498 renal 42.8%

CSc1nc(NCCO)c(C#N)c(-c2cccc(N)c2)n1
inactive: SK-MEL-2 melanoma 108% | SN12C renal 94.7% | UO-31 renal 74.6% | TK-10 renal 145% | ACHN renal 92.3% | CAKI-1 renal 80.3% | A498 renal 83.7% | CCRF-CEM leukemia 94.9% | MOLT-4 leukemia 95.6%

COc1cc(C2CC(=O)c3c(C)nn(-c4nc5ccccc5[nH]4)c3C2)cc(OC)c1OC (stereo not drawn)
inactive: SK-MEL-2 melanoma 91.2% | SN12C renal 75.9% | UO-31 renal 91.1% | TK-10 renal 45.3% | ACHN renal 59.1% | CAKI-1 renal 101% | A498 renal 56.5% | CCRF-CEM leukemia 104% | MOLT-4 leukemia 102%

NCc1cn2cc(Cl)sc2n1
inactive: SK-MEL-2 melanoma 102% | SN12C renal 105% | UO-31 renal 88.8% | TK-10 renal 92.1% | ACHN renal 102% | CAKI-1 renal 102% | A498 renal 90.8% | CCRF-CEM leukemia 103% | MOLT-4 leukemia 110%

COc1cc(-c2cc(-c3nc4ccc(Cl)cc4[nH]3)[nH]n2)cc(OC)c1OC
inactive: SK-MEL-2 melanoma 55.8% | SN12C renal 68.3% | UO-31 renal 20.6% | TK-10 renal 67.1% | ACHN renal 51.9% | CAKI-1 renal 35.1% | A498 renal 39.2%
active: CCRF-CEM leukemia 7.12% | MOLT-4 leukemia 4.79%

O=C(Nc1ccc(F)cc1)Nc1ccc(CCO)cc1
inactive: SK-MEL-2 melanoma 112% | SN12C renal 101% | UO-31 renal 94.1% | TK-10 renal 112% | ACHN renal 110% | CAKI-1 renal 103% | A498 renal 85.9% | CCRF-CEM leukemia 107% | MOLT-4 leukemia 102%

CN1CCCCC1CCN1c2ccccc2Sc2ccc(Br)cc21 (stereo not drawn)
inactive: SK-MEL-2 melanoma 69.5% | SN12C renal 73.3% | UO-31 renal 32.9% | TK-10 renal 72.3% | ACHN renal 58.7% | CAKI-1 renal 55.6% | A498 renal 66.7% | CCRF-CEM leukemia 32.6% | MOLT-4 leukemia 30.3%

CN(C)C(=O)c1cc2cnc(Nc3ccc(-c4csc5c(=O)cc(N6CCNCC6)oc45)cc3)nc2n1C1CCCC1
active: UO-31 renal -10% | A498 renal -7.2% | CCRF-CEM leukemia 1.39% | MOLT-4 leukemia 4.52%
inactive: SK-MEL-2 melanoma 33.6% | SN12C renal 24.2% | TK-10 renal 26.6% | ACHN renal 16% | CAKI-1 renal 43.2%

CC(=O)Oc1cc2cnc3c4cc(OC(C)=O)c(OC(C)=O)cc4ccc3c2cc1OC(C)=O
active: UO-31 renal -2.09% | CAKI-1 renal 6.51% | A498 renal -15.6% | CCRF-CEM leukemia -6.55% | MOLT-4 leukemia -6.19%
inactive: SK-MEL-2 melanoma 56.3% | SN12C renal 14.6% | TK-10 renal 21.8% | ACHN renal 15.3%

CCOC(=O)c1nc(Nc2cc(C)[nH]n2)c2ccccc2n1
inactive: SK-MEL-2 melanoma 89.4% | SN12C renal 97% | UO-31 renal 76.7% | TK-10 renal 77.3% | ACHN renal 73.4% | CAKI-1 renal 37.7% | A498 renal 62.4% | CCRF-CEM leukemia 96.9% | MOLT-4 leukemia 102%

COc1ccc(N(Cc2cc(OC)c(OC)c(OC)c2)C2OC(=O)c3ccccc32)cc1 (stereo not drawn)
inactive: SK-MEL-2 melanoma 21.5% | SN12C renal 52.8% | UO-31 renal 53.5% | TK-10 renal 53.5% | ACHN renal 61.5% | CAKI-1 renal 45.7% | A498 renal 14% | MOLT-4 leukemia 19.2%
active: CCRF-CEM leukemia 9.62%

CCOC(=O)N1CCN(c2nc(Nc3cc(C)[nH]n3)c3ccccc3n2)CC1
active: A498 renal -21.8%
inactive: SK-MEL-2 melanoma 52.4% | SN12C renal 45.8% | UO-31 renal 47.4% | TK-10 renal 40.9% | ACHN renal 50.7% | CAKI-1 renal 20.8% | CCRF-CEM leukemia 40.1% | MOLT-4 leukemia 69.1%

Cl/C(=N\Nc1ccccc1)c1ccccc1
inactive: SK-MEL-2 melanoma 96.6% | SN12C renal 93.2% | UO-31 renal 72.8% | TK-10 renal 96.8% | ACHN renal 92.5% | CAKI-1 renal 67.3% | CCRF-CEM leukemia 89.4% | MOLT-4 leukemia 80.1%

O=c1c2cccc3c(Nc4ccccn4)ccc(c32)c2nc3ccccc3n12
inactive: SK-MEL-2 melanoma 80.5% | SN12C renal 71.7% | UO-31 renal 46.6% | TK-10 renal 65.8% | ACHN renal 76.1% | CAKI-1 renal 51.8% | A498 renal 92.3% | CCRF-CEM leukemia 51.8% | MOLT-4 leukemia 61.8%

NC(=S)N/N=C/c1ccc(OCc2ccccc2)cc1
inactive: SK-MEL-2 melanoma 54.2% | SN12C renal 70.6% | UO-31 renal 22.8% | TK-10 renal 60.2% | ACHN renal 67% | CAKI-1 renal 68.2% | A498 renal 71.5% | CCRF-CEM leukemia 39.1% | MOLT-4 leukemia 32.1%

COc1ccc(/C=N\NC(=O)c2ccncc2)cc1O
inactive: SK-MEL-2 melanoma 90.8% | SN12C renal 96.7% | UO-31 renal 77.8% | TK-10 renal 102% | ACHN renal 102% | CAKI-1 renal 90.4% | A498 renal 108% | CCRF-CEM leukemia 99.3% | MOLT-4 leukemia 95.6%
